This is a sample that favours compounds with a hit; in the whole collection about 4% have one here.
RecA intein inh – blocks M. tuberculosis RecA intein splicing; P9WHJ3; cell-free RecA intein splicing, fluorescence; inhibition, % (concentration not given with the values); 290,000 compounds, 0.75% hits; AID 2221; in the data active = inhibition above about 30%
Rv3671c protease – Rv3671c (M. tuberculosis) protease inhibition; P9WHR9; inhibition, % at 5.96 µM; 320,000 compounds, 0.048% hits; AID 2606; in the data active = inhibition above about 38%;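 note: extracellular domain of Rv3671c used as enzyme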
GDH-TPI inh – inhibits GDH-TPI coupling enzymes, artifact for Mtb FBA screen; GDH-TPI coupled enzyme counterscreen, NADH absorbance; inhibition, % at 4.8 µM; 360,000 compounds, 1.2% hits; AID 588335; in the data active = inhibition above about 30%
Mtb FBA inh – Mtb fructose-bisphosphate aldolase inhibition | P9WQA3 | purified M. tuberculosis FBA, fluorescence read-out | inhibition, % at 1 µM | 360,000 compounds, 2.3% hits | AID 588726; in the data active = inhibition above about 27%
Target sequence (P9WQA3 whole entry, looked up): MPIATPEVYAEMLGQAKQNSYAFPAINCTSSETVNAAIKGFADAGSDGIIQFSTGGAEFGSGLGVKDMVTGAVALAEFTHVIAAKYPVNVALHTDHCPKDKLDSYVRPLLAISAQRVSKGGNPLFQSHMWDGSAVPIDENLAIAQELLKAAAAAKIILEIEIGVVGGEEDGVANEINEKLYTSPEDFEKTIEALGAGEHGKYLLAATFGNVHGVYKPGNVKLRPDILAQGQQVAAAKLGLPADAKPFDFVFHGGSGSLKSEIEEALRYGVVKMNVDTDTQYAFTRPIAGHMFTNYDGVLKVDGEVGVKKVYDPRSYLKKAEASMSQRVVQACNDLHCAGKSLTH
Mtb betalactam – beta-lactam sensitization of Mtb H37Rv; M. tuberculosis H37Rv growth with meropenem, percent inhibition; inhibition, % at 25 µM; 330,000 compounds, 0.27% hits; AID 434955; call rule not given here;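 note: growth measured after seven days incubation then overnight dye step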
Mtb UGM inh – Mtb UDP-galactopyranose mutase inhibition; P9WIQ1; purified UGM, fluorescence polarization probe displacement; inhibition, % at 10 µM; 320,000 compounds, 0.06% hits; in the data active = inhibition above about 10%, passing the limit was not always enough
Hits are given with their value; i = inactive; ? = inconclusive; nt = no result given; + = active, no number.

SMILES | RecA intein inh | Rv3671c protease | GDH-TPI inh | Mtb FBA inh | Mtb betalactam | Mtb UGM inh
CCN(CC)Cc1c(O)ccc2c(=O)c(-c3ccccc3OC)coc12 | nt | i | i | 116 | i | i
CCOC(=O)c1cnn2c(C(F)(F)F)cc(-c3cn(C)nc3C)nc12 | i | i | i | 72 | i | i
O=C1NC(=O)C2(CCCCC2C2CCCCC2)N1 (stereo not drawn) | nt | nt | i | i | nt | nt
COC(=O)c1c(C)[nH]c(C(=O)C(C)OC(=O)C2CC2)c1C (stereo not drawn) | nt | i | i | i | i | i
CC1CC(C)CN(C(=O)COC(=O)c2nccnc2N)C1 (stereo not drawn) | nt | i | i | 180 | i | i
Cc1nc2c(c3c1[nH]c1ccccc13)C(O)CC(C)(C)C2 (stereo not drawn) | i | i | i | 120.1 | i | i
N=c1oc2ccccc2cc1C(=O)Nc1ccc(F)cc1 | i | nt | i | 64 | i | i
COc1ccccc1-c1cnc(C(O)c2ccc(SC)cc2)[nH]1 (stereo not drawn) | nt | nt | i | i | nt | nt
Cc1ccc(O)c(NC(=O)c2cc(C)no2)c1 | i | i | i | i | i | i
COc1cc(/C=N/Nc2nc3c(c(=O)n(C)c(=O)n3C)n2Cc2ccccc2)ccc1OC(=O)c1ccco1 | i | i | 33 | i | i | i
Cc1cccn2c(=O)c3cc(C(=O)NC4CCCCC4C)n(C)c3nc12 (stereo not drawn) | i | i | i | i | i | i
COc1cc(-c2cc(-c3ccc(F)cc3)nc(N)c2C#N)ccc1O | i | i | i | i | i | i
CC(C)C1C(C#N)=C(N)Oc2n[nH]c(-c3cccs3)c21 (stereo not drawn) | i | i | i | i | i | i
COc1cccc2[nH]c3c(=O)n(CCN(C)C)cnc3c12 | i | i | i | 117 | i | i
COc1ccc(S(=O)(=O)N(C)c2nc3ccccc3n3c(CC(C)C)nnc23)cc1 | i | i | i | 56.0 | i | i
CCCNC(=O)C1(C)CCCN(Cc2cccc(Oc3ccccc3)c2)C1 (stereo not drawn) | nt | nt | i | i | nt | nt
O=[N+]([O-])c1ccc(NCc2ccc(Cl)cc2)nc1 | i | i | 33.8 | i | i | i
COc1ccc(/C=N/Nc2nc(=O)[nH]nc2C)cc1[N+](=O)[O-] | nt | i | 38 | i | i | i
Cc1ccccc1C(=O)Nc1cccc(C(=O)N/N=C/c2ccc3c(c2)OCO3)c1 | nt | i | 32.4 | i | i | i
CCSc1nc(N)c2c3c(sc2n1)CN(C)CC3 | i | i | nt | nt | ? | i
C=CCn1c(O)c(N=NC(=S)Nc2cccc(OC)c2)c2ccccc21 | i | i | 34.6 | i | i | i
CC1CCc2nc(NC(=O)c3ccco3)sc2C1 (stereo not drawn) | i | i | i | i | i | i
Cc1ccc2nc(-c3ccc(NC(=O)COCC(=O)O)cc3)sc2c1 | i | i | i | 136.4 | i | i
Cc1nc(NC(=O)/C=C/c2ccco2)sc1C | i | i | 31.8 | i | i | i
N#Cc1nc(-c2ccccc2F)oc1N1CCCC1 | i | i | i | + | i | i
SMILES | RecA intein inh | Rv3671c protease | GDH-TPI inh | Mtb FBA inh | Mtb betalactam | Mtb UGM inh
CCN1C(=O)/C(=C\N(C(C)=O)c2ccccc2)OC1=S | i | i | 63.3 | i | i | i
CN1CCN(C2=C(Cl)C(=O)c3ccccc3C2=O)CC1 | nt | nt | i | i | nt | nt
Nc1nccnc1C(=O)OCC(=O)C12CC3CC(CC(C3)C1)C2 | i | i | i | 127 | i | i
Cc1[nH]n(-c2cccc3ccccc23)c(=O)c1C=Nc1ccc2[nH]c(=O)[nH]c2c1 | i | i | 34.7 | i | i | i
COCCn1c(N)c(Sc2ccc([N+](=O)[O-])cc2)c(=O)[nH]c1=O | i | i | i | i | i | i
CCc1c(C)nc2ncnn2c1Nc1ccc(C(C)=O)cc1 | i | i | 40 | i | i | i
CN(C(=O)c1cc2c(=O)n3ccccc3nc2n1C)C1CCCCC1 | i | i | i | + | i | i
CC(=O)N1CCN(C2=NC(=O)/C(=C/c3ccc(OS(=O)(=O)c4ccccc4)cc3)S2)CC1 | i | i | 31.5 | i | i | i
Cc1cc(N(CCCl)CCCl)ccc1/C=N/NC(=O)c1ccco1 | i | i | 49.3 | i | i | i
CC(=O)/C(C=Nc1noc(C)c1Br)=C(\C)O | i | i | i | i | i | i
COc1ccc(Cc2c3cc(OC)c(OC)cc3cc[n+]2C)cc1OC | i | i | i | i | i | i
Cc1cc(C)cc(Nc2ccc(C(=O)O)cc2N)c1 | i | i | i | 118 | i | i
Cc1csc(NC(=O)CSc2nc3ccccc3s2)n1 | i | i | i | i | i | i
COc1ccccc1CNC(=O)CCN=C1NS(=O)(=O)c2ccccc21 | nt | i | i | i | i | i
CCCN1C(=O)c2ccccc2NC1c1ccc(O)c(OCC)c1 (stereo not drawn) | i | i | i | 44.6 | i | i
COc1ccc(-c2cc(C(F)(F)F)n3nc(C(=O)O)nc3n2)cc1 | nt | i | i | i | i | i
O=C1Nc2ccccc2C1=Nc1ccc2[nH]c3ccccc3c2c1 | nt | nt | i | 40.9 | nt | nt
COc1ccc2c(c1OC)C(=O)OC2CC(=O)c1ccc(N(C)C)cc1 (stereo not drawn) | i | i | 31 | i | i | i
COC(CSc1nc(N)c2c3c(sc2n1)CN(C)CC3)OC | i | i | 36 | 181 | i | i
Cn1ccnc1-c1nnn(-c2ccc(Cl)c(Cl)c2)n1 | i | i | i | i | i | i
CCOc1ccc(C(C)NC(=O)c2ccc3c(c2)NC(=O)C(C)S3)cc1OCC (stereo not drawn) | nt | i | i | i | i | nt
CCOc1cc(/C=N/NC(=O)c2ccc3c(c2)OCCO3)cc(Br)c1O | i | i | 40.6 | i | i | i
CC(C)(C)c1ccc(C(=O)N2CCC2(C)C(=O)Nc2cnc3ccccc3c2)cc1 (stereo not drawn) | nt | nt | i | i | nt | nt
O=C(N/N=C/C(Cl)=C/c1ccccc1)c1ccccc1F | i | i | i | i | i | i
COc1ccc(-c2cc3ccccc3n2CC(O)CN2CCOCC2)cc1 (stereo not drawn) | i | i | i | i | i | i
SMILES | RecA intein inh | Rv3671c protease | GDH-TPI inh | Mtb FBA inh | Mtb betalactam | Mtb UGM inh
N#Cc1cc(C#N)c(N2CCN(c3ccccn3)CC2)nc1N | i | i | 32 | i | i | i
CC(=O)C(Cc1ccccc1)NC(=O)COC(=O)CCN1C(=O)C2CC=CCC2C1=O (stereo not drawn) | i | i | i | i | i | i
O=C1NC(=Nc2cccc(O)c2)S/C1=C\c1cccc([N+](=O)[O-])c1 | i | i | 32.4 | i | i | i
Oc1cccc(C=NNc2ccccn2)c1 | nt | nt | i | i | nt | nt
CN(C(=O)c1nc(-c2ccccc2)n(-c2ccccc2)n1)C1CCS(=O)(=O)C1 (stereo not drawn) | i | i | i | i | i | i
O=C(Nc1ccc(Cc2ccncc2)cc1)c1cccc([N+](=O)[O-])c1 | i | i | i | i | i | i
O=S1(=O)N=C(Nc2nc3c(s2)CCCC3)c2ccccc21 | nt | i | 36 | i | i | i
CN(C)S(=O)(=O)c1cccc(NC(=O)COC(=O)c2ccc3ccccc3n2)c1 | nt | i | i | i | i | i
O=C(CSc1ncnc2c1nnn2Cc1ccccc1F)NCC1CCCO1 (stereo not drawn) | 50.3 | i | i | i | i | i
Oc1ccccc1C=NNC(=S)NC1CC2C=CC1C2 (stereo not drawn) | nt | nt | i | i | nt | nt
COc1ccc2cc(CN(CC3CCCO3)S(=O)(=O)c3ccccc3Cl)c(=O)[nH]c2c1 (stereo not drawn) | i | i | 31.9 | i | i | i
CNc1cncc(-c2ccccc2NC(C)=O)n1 | nt | nt | i | i | nt | nt
O=C(CCl)Nc1cn(-c2ccccc2)nc1-c1ccc(F)cc1 | 46 | i | i | i | i | i
CCN(CC)c1ccc(/C=C2\C(=O)NC(=O)N(Cc3ccco3)C2=O)cc1 | i | i | 31.4 | i | i | i
COCCn1c(=NC(=O)c2cccs2)sc2cc(NC(C)=O)ccc21 | i | i | 45.3 | i | i | i

Screens: PubChem, several laboratories
